Screening results deposited in PubChem BioAssay by National Center for Advancing Translational Sciences (NCATS).
An excerpt weighted towards active compounds, which were near 12% of everything screened.
PLK1 PBD inh: qHTS for Inhibitors of PLK1-PDB (polo-like kinase 1 - polo-box domain): Primary Screen. Serine/threonine-protein kinase PLK1 (Homo sapiens), P53350. Plk1 PBD binding of FITC phosphopeptide, fluorescence polarization. Potency, µM, for the others: max response, negative = inhibition, usual class: inhibitors. 2.8% of 360,000 active; also: potency is read from the fitted curve at half-maximal effect; series mostly up to about 57 µM; % is scaled to controls: 0 for no effect and ±100 for the full control effect; nearly all actives have a fitted effect of over 65% in size
Target sequence (P53350 whole entry, looked up, the tested form may be a part): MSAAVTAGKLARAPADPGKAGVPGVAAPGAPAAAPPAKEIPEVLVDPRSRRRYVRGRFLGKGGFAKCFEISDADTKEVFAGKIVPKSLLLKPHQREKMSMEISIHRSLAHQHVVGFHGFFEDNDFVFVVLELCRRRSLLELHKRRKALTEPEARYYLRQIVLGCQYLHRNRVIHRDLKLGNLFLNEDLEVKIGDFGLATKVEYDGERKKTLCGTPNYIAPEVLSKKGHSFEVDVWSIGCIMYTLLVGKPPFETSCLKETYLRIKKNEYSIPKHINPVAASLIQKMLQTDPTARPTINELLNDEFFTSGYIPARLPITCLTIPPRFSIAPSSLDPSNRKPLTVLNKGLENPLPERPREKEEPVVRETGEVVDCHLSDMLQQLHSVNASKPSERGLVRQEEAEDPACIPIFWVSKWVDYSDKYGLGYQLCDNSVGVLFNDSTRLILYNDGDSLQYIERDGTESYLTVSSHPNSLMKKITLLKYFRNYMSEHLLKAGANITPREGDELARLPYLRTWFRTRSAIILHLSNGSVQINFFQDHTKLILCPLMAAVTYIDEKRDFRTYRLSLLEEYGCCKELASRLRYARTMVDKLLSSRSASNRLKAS
HP1b chromo inh: HTS for Inhibitors of HP1-beta Chromodomain Interactions with Methylated Histone Tails | 0.56% of 390,000 active | Chromobox protein homolog 1 (Homo sapiens), P83916 | AlphaScreen HP1-beta / biotin-H3K9me3 peptide binding | Potency, µM (highest dose often 114 µM), inactives show at the highest dose activity change, negative = inhibition, hits mostly inhibitors | AID 540317, 2011; also: potency is read from the fitted curve at half-maximal effect; nearly all actives have a fitted effect of over 70% in size
Target sequence (P83916 whole entry, looked up): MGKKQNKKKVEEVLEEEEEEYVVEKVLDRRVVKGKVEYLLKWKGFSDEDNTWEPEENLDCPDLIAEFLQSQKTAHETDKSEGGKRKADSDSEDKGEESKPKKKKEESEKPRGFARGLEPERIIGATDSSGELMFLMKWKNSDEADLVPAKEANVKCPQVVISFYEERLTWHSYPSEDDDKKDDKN
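AlphaScreen: HP1-beta (50 nM) preformed 30 min with biotin-H3(1-18)K9me3 peptide (50 nM) in PBS pH 7.4, 0.01% Tween-20. Compound added for 30 min at RT, then streptavidin donor/nickel chelate acceptor beads (10 ug/mL) for 30 min.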
PI5P4K alpha inh: qHTS for Inhibitors of phosphatidylinositol 5-phosphate 4-kinase (PI5P4K) | AID 652105, 2013 | PI5P4Kalpha enzyme, ADP-Glo luminescence, 60 min; stronger effect = lower value | Phosphatidylinositol 5-phosphate 4-kinase type-2 alpha (Homo sapiens), P48426 | max response, % | 1.2% of 330,000 active; active = max response of -50% or lower; inconclusive = between -30% and -50%; inactive = -30% or higher; also: value at the top dose of about 77 µM; % is scaled to controls: 0 for no effect and ±100 for the full control effect
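ADP-Glo luminescence end-point after a 60 min room-temperature kinase reaction. PI5P4Kalpha and substrate in HEPES pH 7.4 buffer with EGTA, 0.1% CHAPS and 5% DMSO; ATP at 5 microM final.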
JMJD2A Tudor inh: qHTS Assay for Inhibitors of JMJD2A-Tudor Domain. Lysine-specific demethylase 4A (Homo sapiens), O75164. AlphaScreen JMJD2A-Tudor / H3K4me3 peptide binding. Potency, µM (top dose mostly 114 µM), for inactives: at the highest dose activity change, negative = inhibition, most hits filed as inhibitors. 4.4% of 390,000 active; also: potency is read from the fitted curve at half-maximal effect; % is scaled to controls: 0 for no effect and ±100 for the full control effect; nearly all actives have a fitted effect of over 50% in size
BAZ2B block: qHTS Assay for Inhibitors of BAZ2B. Bromodomain adjacent to zinc finger domain protein 2B (Homo sapiens), Q9UIF8. AlphaScreen BAZ2B-H3K14Ac peptide displacement. Potency, µM (top dose mostly 114 µM), without a hit: at the highest dose activity change, negative = inhibition, hits mostly inhibitors. 4.4% of 360,000 active. AID 504333, 2011; also: potency is read from the fitted curve at half-maximal effect; % is scaled to controls: 0 for no effect and ±100 for the full control effect; nearly all actives have a fitted effect of over 60% in size
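Multi-concentration screen (max 110 uM) measuring displacement of acetylated histone H3 peptide from BAZ2B by AlphaScreen, using 50 nM protein, 50 nM peptide and 10 ug/mL streptavidin donor plus Ni-chelate acceptor beads.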
G9a block: qHTS Assay for Inhibitors of Histone Lysine Methyltransferase G9a; Histone-lysine N-methyltransferase EHMT2 (Homo sapiens), Q96KQ7; G9a H3K9 monomethylation, AlphaScreen, 2 h; Potency, µM (top dose mostly 102 µM), without a hit: at the top dose activity, negative = inhibition, hits mostly inhibitors; 8.8% of 350,000 active; also: potency is read from the fitted curve at half-maximal effect; % is scaled to controls: 0 for no effect and ±100 for the full control effect; nearly all actives have a fitted effect of over 75% in size
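Methyltransferase reactions run at room temperature for 2 h (20 nM enzyme, 500 nM biotin-H3K9 peptide, 20 uM SAM) after a 15 min compound preincubation; product detected by AlphaScreen beads and anti-H3K9me1 antibody.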
Numbers without * were called inactive; u = inconclusive; x = no result shown; [ ] = dose if it differs, or a comment. Unless noted, calls follow the shape of the dose curve; as a rule, active = well fitted curve in the direction sought with a large enough effect; inconclusive = small, poorly fitted or top-dose-only effect, or another doubt; inactive = no such curve, though single readings can be large; an effect the other way counts as inactive or inconclusive.

SMILES	PLK1 PBD inh	HP1b chromo inh	PI5P4K alpha inh	JMJD2A Tudor inh	BAZ2B block	G9a block
COc1ccc([C@H]2C[C@H](O)[C@@H](n3cc(-c4ccc(F)cc4)nn3)CN2C(=O)c2cccs2)cc1	2.6%	x	0.5	x	x	x
Oc1ccc(Cl)cc1C=NN1CCCCCC1	-9.7%	-18.3%	4.6	56.2µM*	x	x
CCc1ccccc1NC(=O)CSc1ccsc1[N+](=O)[O-]	-27.9%	-21.5%	-56.6*	u	50.1µM*	u
Cc1ccc(C=C2C(=O)c3ccccc3C2=O)s1	16.8µM*	u	-15.3	u	15.8µM*	u
O=C(OCCN1CCOCC1)c1ccc(OCCN2CCOCC2)cc1	-3.8%	16.1%	-0.7	u	-36.6%	50.1µM*
CC(=O)NC1(C)CCC2CC1C(C)=NC2(C)C (stereo unspecified)	1.4%	x	1.3	x	x	x
C[C@@]12C(=O)Nc3cc(F)ccc3C(=O)N1[C@H]1c3ccccc3OC[C@@H]1[C@@H]2c1ccccc1	0.3%	2.0%	3.6	u	-34.5%	-3.0%[2.33 µM]
COCCCNS(=O)(=O)c1cc(-c2onc(C)c2C)ccc1OC	x	45.7%	x	-12.0%	-11.8%	-23.4%[59 µM]
Cc1ccc(S(=O)(=O)Nc2ccc(N3CCCCC3)cc2)cc1	-9.5%	u	0.6	u	35.5µM*	22.4µM*
COc1ccc(N(CC(=O)NC2CCCC2)S(=O)(=O)c2ccc(NC(C)=O)cc2)cc1	-19.7%	22.3%	-15.3	-13.3%	2.4%	-2.0%
CN(C)c1ccc(C2C3C(=O)NC(=O)C3ON2c2ccc(Cl)cc2)cc1 (stereo unspecified)	u	-17.4%	0.2	56.2µM*	50.1µM*	u
CCN(CC)CCCNC(=O)c1ccc2c(c1)NC(=O)C(CS(=O)(=O)Cc1ccc(F)cc1Cl)N2 (stereo unspecified)	x	10.9%	x	-18.3%	-10.5%	10µM*
Cc1ccc(/C=N/NC(=O)Cn2nc(C)c([N+](=O)[O-])c2C)o1	-4.2%	31.4%	9.1	-21.5%	-17.7%	50.1µM*
COc1ccccc1C(=O)CSc1nccn1C	-13.4%	-4.8%	-26.9	-19.9%	-4.6%	u
CC(Oc1ccc(Cl)cc1Cl)C(=O)NC(=S)N1CCc2ccccc21 (stereo unspecified)	-16.7%	17.5%	8.0	-33.7%	-21.8%	28.2µM*
COc1cc(/C=C2\S/C(=N/S(=O)(=O)Cc3ccccc3)NC2=O)c([N+](=O)[O-])cc1OC	-17.0%	13.6%	-15.9	-32.3%	u	x
O=C(CSc1nnc(C2CC2)n1-c1ccccc1)Nc1ccc(N2CCOCC2)cc1	0.3%	26.3%	5.8	-12.0%	-29.8%	56.2µM*
CCOc1ccc(N2Nc3n[nH]c(N)c3N2)cc1	-5.8%	-15.5%	-4.3	u	u	8.91µM*
CCN(CC)c1ccc(NC(=O)CN2CCN(CC(=O)Nc3ccc(OC)cc3)CC2)cc1	-0.8%	12.0%	2.0	-21.1%	-25.5%	11.2µM*
O=C(C1CC1)n1cc(C(=S)N2CCOCC2)c2ccccc21	-5.1%	11.8%	0.6	0.0%	u	3.5%[2.33 µM]
COc1cccc(CN(C)C(=O)c2ccc(S(=O)(=O)Nc3ccccc3C)cc2)c1OC	1.0%	x	-6.3	x	x	x
O=C(CCn1nc(-c2ccc(Cl)cc2)c2ccccc2c1=O)Nc1ccc(OC(F)(F)F)cc1	x	48.0%	x	-6.7%	-24.0%	-25.2%[59 µM]
COCCCN(CC(=O)Nc1ccc(N2CCOCC2)cc1)S(=O)(=O)c1ccc(Cl)cc1	u	u	0.1	79.4µM*	x	u
Cc1cc(C)cc(OCC(=O)Nc2nc(-c3cccnc3)cs2)c1	11.9µM*	u	-20.3	-14.2%	-5.0%	10µM*
O=C(O)c1oc2ccccc2c1-n1cccc1	-9.4%	-3.6%	-7.2	79.4µM*	4.5%	u
SMILES	PLK1 PBD inh	HP1b chromo inh	PI5P4K alpha inh	JMJD2A Tudor inh	BAZ2B block	G9a block
Cc1ccc(S(=O)(=O)N2CCCC2C(=O)NCc2ccncc2)cc1 (stereo unspecified)	-8.0%	33.6%	-3.1	2.4%	-21.1%	6.1%
CO[C@@H]1[C@@H](OC2OC(C)C(OC3CC(C)(O)C(OC(=O)CC(C)C)C(C)O3)C(N(C)C)C2O)[C@@H](CC=O)C[C@@H](C)C(=O)/C=C\C2O[C@H]2C[C@@H](C)OC(=O)C[C@H]1OC(C)=O (stereo partly specified)	x	x	x	x	x	-4.8%[12.7 µM]
CCOc1cc(C2Nc3ccccc3C(=O)N2c2ccccc2)ccc1O (stereo unspecified)	-11.6%	18.2%	x	-1.3%	-4.9%	19.8%
Cc1cc(NS(=O)(=O)c2cn(C)c(C)n2)ccc1Br	x	20.8%[57 µM]	x	-4.8%	-0.5%	-6.2%[59 µM]
CCN(CC)c1ccc(NC(=O)CCCCC(=O)Nc2ccc(N(CC)CC)cc2)cc1	1.2%	7.7%	-6.1	-30.6%	x	x
Nc1nc(SCc2ccc(Br)cc2)c2ncn(C3OC(CO)C(O)C3O)c2n1 (stereo unspecified)	-0.1%	16.9%	-3.5	-1.4%	x	x
CC(=O)Nc1ccc(S[C@@H](CCN2CC[C@H](O)CCC2=O)c2ccccc2)cc1	13.4µM*	50.3%	-2.8	-6.4%	7.1%	8.9%[0.501 µM]
COCCN(CCOC)S(=O)(=O)c1ccc(C(=O)Nc2nnc(C)o2)cc1	-20.4%	3.8%	-0.6	28.2µM*	14.1µM*	7.08µM*
O=C(Nc1nnc(-c2ccco2)o1)c1ccc2ccccc2c1	u	48.1%	-5.9	-15.2%[57.1 µM]	8.2%	-4.1%[59 µM]
O=C(N/N=C/c1ccccn1)c1cc(-c2cccc3ccccc23)n[nH]1	-21.7%	u	-30.0	u	-2.0%	28.9%
Cc1cccc(CCNC(=O)Cn2ncc3c(=O)oc4ccccc4c32)c1	x	36.4%	x	-22.0%	x	-27.6%[59 µM]
COc1ccc(NS(=O)(=O)NC(=O)c2cn(C)c3ccccc23)cc1	-2.2%	57.8%	-2.4	2.6%	-26.3%	u
CC(=O)N1CCOc2ccc(S(=O)(=O)NCCc3ccc(S(N)(=O)=O)cc3)cc21	26.7µM*	12.0%	0.1	u	-3.1%	x
Nc1ccc(Oc2ccc(Br)cc2)cc1	-17.3%	u	0.9	u	39.8µM*	-10.2%[59 µM]
CC(NC(=O)/C(=C\c1ccco1)NC(=O)c1ccco1)C(=O)O (stereo unspecified)	-5.7%	41.3%	3.0	-4.9%	-3.4%	35.5µM*
